Compound activity (PubChem)
MBD2 DNA inh: blocks human MBD2 binding to methylated DNA; TR-FRET, MBD2 binding to methylated oligonucleotide; inhibition, % at 4.4 µM; 0.31% of 370,000 active; AID 686964; in the data active = inhibition above about 13%
Target sequence (Q9UBB5 whole entry, looked up): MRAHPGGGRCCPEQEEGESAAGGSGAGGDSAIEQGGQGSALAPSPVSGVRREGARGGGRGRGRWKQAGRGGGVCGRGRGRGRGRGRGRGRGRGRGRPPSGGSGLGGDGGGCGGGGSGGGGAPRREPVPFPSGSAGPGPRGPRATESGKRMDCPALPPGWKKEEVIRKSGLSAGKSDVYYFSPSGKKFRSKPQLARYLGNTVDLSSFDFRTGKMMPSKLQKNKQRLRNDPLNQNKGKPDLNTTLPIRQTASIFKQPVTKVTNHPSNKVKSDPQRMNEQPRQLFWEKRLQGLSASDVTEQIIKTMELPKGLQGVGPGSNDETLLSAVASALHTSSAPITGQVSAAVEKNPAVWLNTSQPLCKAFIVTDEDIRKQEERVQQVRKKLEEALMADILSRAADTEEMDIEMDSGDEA
LEDGF integ inh: blocks HIV-1 LEDGF/p75-dependent DNA integration | AID 743269 | TR-FRET IN-LEDGF/p75 DNA integration, Eu/Cy5 | 0.64% of 370,000 active | inhibition, % at 3.7 µM;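 active = inhibition above the screen-wide mean plus 3 SD, cut at about 13% in these data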;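 note: signal is the Cy5 over europium emission ratio at 671 and 618 nm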
rCAG RNA binder: binds r(CAG) RNA repeats; r(CAG) RNA repeat, TO-PRO-1 dye displacement fluorescence; inhibition, % at 3 µM; 1.3% of 370,000 active; AID 651821;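 active = inhibition above the plate cutoff, the mean of all test compounds on that plate plus 3 SD, cut at about 35% in these data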;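 note: higher means more dye released from RNA so lower well fluorescence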
UHRF1 MBD2 ctr: blocks human UHRF1 binding to methylated DNA | inhibition, % at 4.4 µM | Q96T88 | 0.75% of 370,000 active | UHRF1 binding to methylated oligo, TR-FRET | AID 687016; in the data active = inhibition above about 21%;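 note: UHRF1 SRA domain binding a hemimethylated CpG hairpin DNA probe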
DNMT1 inh: inhibitors of human DNMT1; P26358; DNMT1 molecular beacon, Hinp1I cleavage, fluorescence; inhibition (reported as % activation of signal), % at 10 µM; 0.83% of 360,000 active; AID 588458; in the data active = inhibition above about 50%
PG9 Ab binder: binds the HIV-1 gp120 antibody PG9; inhibition, % at 6.7 µM; 0.43% of 360,000 active; TR-FRET gp120-PG9 antibody binding; in the data active = inhibition above about 8.5%
PG9 bind confirm: confirmation of small molecules binding HIV-1 gp120 antibody PG9 | shares compounds with PG9 Ab binder | TR-FRET PG9 antibody binding, biochemical | inhibition, % at 6.7 µM | 90% of 1,500 active | AID 651571; in the data active = inhibition above about 9%
PGV04 counter: PGV04 control antibody binding, counter-screen. shares compounds with PG9 Ab binder. 95% of 1,500 active. TR-FRET PGV04 antibody-gp120 binding, biochemical. inhibition, % at 6.7 µM. AID 651604; in the data active = inhibition above about 9.5%
PG9 binder DR: PG9 antibody binding, dose response; shares compounds with PG9 Ab binder; TR-FRET PG9 antibody-gp120 binding inhibition; IC50, µM; 95 tested, under 10 active; AID 651848; in the data active = IC50 below about 10 µM
PGV04 binding DR: binds control antibody PGV04 in PG9 counter-screen | shares compounds with PG9 Ab binder | TR-FRET binding to control antibody PGV04 | IC50, µM | 20% of 95 active | AID 651937
PG126 binding DR: counter-screen for PG9 binders: binding to control antibody PG126. shares compounds with PG9 Ab binder. TR-FRET binding to antibody PG126, counterscreen. IC50, µM. 20% of 95 active
Numbers stand for hits; - = inactive; . = not tested or not shown. The list is not random: actives were taken first. Their share in the collection is about 3.5%. Cut-off read from the data, not from the text of the source, unless noted: active = IC50 below about 9 µM; inactive = the rest.

SMILES | MBD2 DNA inh | LEDGF integ inh | rCAG RNA binder | UHRF1 MBD2 ctr | DNMT1 inh | PG9 Ab binder | PG9 bind confirm | PGV04 counter | others
O=C1c2cccc3cccc(c23)C(=O)N1OS(=O)(=O)c1ccccc1 | - | - | - | - | - | 28 | 28 | 62
CC1=NOC(=O)/C1=C\c1ccc(-c2ccccc2Br)o1 | - | - | - | - | 52 | 14 | 30 | 54
CCOC(=O)c1cc(-c2ccc(C)cc2)nc2nc(SC)[nH]c(=O)c12 | - | - | - | - | - | 24 | 33 | 34
N#Cc1c(N)nc(SCC(=O)NC2CCCCC2)c(C#N)c1-c1ccc(Cl)cc1 | - | - | - | - | - | 18 | 26 | 29
O=C(CSc1nnc(-c2ccccn2)n1-c1ccc(Cl)cc1)Nc1cccc2ccccc12 | - | - | - | - | . | . | . | .
Cc1ccc(C2c3[nH]c4ccccc4c3C[C@H]3C(=O)N(c4ccccc4C(=O)N4CCC(C(=O)O)CC4)C(=O)N23)cc1 (stereo partly specified) | - | - | - | - | - | - | . | .
CC(=O)c1sc(-c2ccccc2)cc1NS(=O)(=O)c1ccc(C)cc1 | - | - | - | - | - | - | . | .
COc1ccccc1Cc1c(-c2ccc(OC)c(OC)c2)nc2ccc(Cl)cn12 | - | - | - | - | - | - | . | .
COCCN1C(=O)/C(=C/c2cc3c(cc2Br)OCO3)NC1=S | - | - | - | - | - | - | . | .
COc1cc([N+](=O)[O-])c(C)cc1NC(=O)c1ccc(OC)c(OC)c1 | - | - | - | - | - | - | . | .
Cc1nn(CC(=O)Nc2ccc(Cl)cc2Cl)c(=O)c2ccccc12 | - | - | - | - | - | 9.1 | 25 | 40
CN(/N=C/c1ccc(-c2ccc([N+](=O)[O-])cc2)o1)c1ccccc1 | - | - | - | - | - | - | . | .
Cc1cc(C2C(C#N)=C(N)OC3=C2C(=O)CCC3)c(C)s1 (stereo unspecified) | - | - | - | - | - | - | . | .
Cc1cccc2nc(Cn3c(=O)n(CCC(=O)NCc4ccco4)c(=O)c4sccc43)cc(=O)n12 | - | - | - | - | - | - | . | .
COc1ccc(C2CC(c3ccccc3F)=NN2c2ccc(S(N)(=O)=O)cc2)cc1 (stereo unspecified) | - | - | - | - | - | - | . | .
CN1C(=O)/C(=C\c2ccc(OC(=O)c3ccco3)cc2)SC1=S | - | - | - | - | - | - | . | .
COc1ccc(-c2noc(N3CCC(C(=O)NCCCN4CC(C)CC(C)C4)CC3)n2)cc1 (stereo unspecified) | - | - | - | - | - | - | . | .
CCOC(=O)c1nn(-c2ccc(Cl)cc2)c2nc(CC)c(C#N)c(=O)n12 | - | - | - | - | - | 16 | 20 | 25
CSc1ccc(CN2CCC2(C)C(=O)NC2CCN(Cc3ccccc3)CC2)cc1 (stereo unspecified) | - | - | - | - | - | - | . | .
CCOC(=O)c1c(NC(=O)CSc2nc3cc(Cl)ccc3c(=O)n2Cc2ccco2)sc(C(=O)N(C)C)c1C | - | - | - | - | - | 51 | 9.5 | 23
O=C(N/N=C/c1ccccn1)c1cc(-c2ccncc2)nc2ccccc12 | - | - | - | - | - | 15 | 19 | 34
COCCCNCCCCOc1ccc(OCc2ccccc2)cc1 | - | - | - | - | - | - | . | .
O=c1c2ccc(Cl)cc2[nH]c(=S)n1Cc1cccnc1 | - | - | - | - | - | 14 | 12 | 14
COc1cccc(C(=O)/C=C/Nc2ccc(S(=O)(=O)Nc3cccc(C(C)=O)c3)cc2)c1 | - | - | - | - | - | - | . | .
CCOc1ccccc1-n1nnnc1SCC(=O)NC(=O)Cc1ccccc1 | - | - | - | - | - | - | . | .
SMILES | MBD2 DNA inh | LEDGF integ inh | rCAG RNA binder | UHRF1 MBD2 ctr | DNMT1 inh | PG9 Ab binder | PG9 bind confirm | PGV04 counter | others
Cc1ccc(C(=O)C2=C(O)C(=O)N(Cc3cccnc3)C2c2ccc(Br)cc2)o1 (stereo unspecified) | - | - | - | - | - | 18 | 29 | 38
COc1ccc2c(c1)oc(=O)c1c3ccccc3[nH]c21 | - | - | - | - | - | 13 | 8.9 | 21
CC(C)c1ccc(-c2c(C#N)c(N)nc(SCC(=O)N3CCCCCC3)c2C#N)cc1 | - | - | - | - | . | 83 | 89 | 92
O=C(NC1CCN(Cc2ccccc2)CC1)c1ccccc1OCc1ccccc1 | - | - | - | - | - | - | . | .
COCc1cc(C)nc(Nc2ccc(C)c(C)c2)c1C#N | - | - | - | - | - | 31 | 29 | 46
C[C@]12c3[nH]c4ccccc4c3CCN1C(=O)C(CC(=O)NCCCn1ccnc1)C[C@@H]2C(=O)N1CCOCC1 (stereo partly specified) | - | - | - | - | - | 15 | - | 9.3
Nc1ccc(-c2nc3ccc(-c4nc5ccccc5o4)cc3[nH]2)cc1 | - | - | - | - | - | 10 | 10 | 20
CC(C)Cn1c(N)c(C(=O)CSc2ccccc2)c(=O)n(C)c1=O | - | - | - | - | - | - | . | .
O=C(CCc1ccccc1)Nc1nc2ccc(S(=O)(=O)N3CCOCC3)cc2s1 | - | - | - | - | - | 12 | 22 | 31
COc1ccccc1Cn1c(=S)[nH]c2ccc(F)cc2c1=O | - | - | - | - | - | 32 | 18 | 17 | PG9 binder DR=-;PGV04 binding DR=-;PG126 binding DR=-
Cc1cc(Br)c2nc3c(c(C(=O)O)c2c1)CCCCC3 | - | - | - | - | - | 75 | 74 | 88
O=C(/C=C/c1ccco1)NC(=S)Nc1cccc(-c2nc3ccccc3s2)c1 | - | - | - | - | - | - | . | .
C[C@@H]1OC(C2CCCCC2)N(C)[C@H]2C[C@H]3c4cc(N5CCOCC5)ccc4CCN3C[C@@H]12 (stereo partly specified) | - | - | - | - | . | . | . | .
COc1ccc(-c2nnc(SCc3nc4ccccc4c(=O)[nH]3)o2)cc1 | - | - | - | - | - | 8.9 | 12 | 14
Cc1ccc(C)c(Cn2c(=O)n(CCC(=O)NCc3ccco3)c(=O)c3sccc32)c1 | - | - | - | - | - | 12 | 13 | 18
COC(=O)[C@]12C[C@H](CC(=O)N3CCN(C(=O)c4ccco4)CC3)C(=O)N(Cc3ccc(Cl)cc3Cl)C1=C[C@H](C1CCCC1)O[C@@H]2C | - | - | - | - | . | . | . | .
Cc1ccc(NC(=O)CSc2nc3sc(C)cc3c(=O)n2C)cc1 | - | - | - | - | - | 17 | 16 | 26
